The panel holds about 83,000 compounds, 20% with a hit somewhere; the sample as a whole holds those more often.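 Growth was measured after 48 h exposure to one concentration of compound in 96-well plates. Values under 10 count as active.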 Unmarked numbers belong to inactive results. Calls of active or inactive are those of the source.
Legend:
Assay in all cases: NCI-60 one-dose screen, 48 h (100 = growth as untreated, 0 = no growth, -100 = all killed)
Conditions in all cases: 10 µM unless noted
NCI-H23 lung = system: NCI-H23 lung
NCI-H226 lung = system: NCI-H226 lung
NCI-H322M lung = system: NCI-H322M lung
HOP-62 NSCLC = system: HOP-62 NSCLC
NCI-H460 lung = system: NCI-H460 lung
HOP-92 NSCLC = system: HOP-92 NSCLC
NCI-H522 lung = system: NCI-H522 lung
A549/ATCC NSCLC = system: A549/ATCC NSCLC
786-0 renal = system: 786-0 renal
COLO 205 colon = system: COLO 205 colon

SMILES	growth (NCI-H23 lung) [%]	growth (NCI-H226 lung)	growth (NCI-H322M lung)	growth (HOP-62 NSCLC)	growth (NCI-H460 lung)	growth (HOP-92 NSCLC)	growth (NCI-H522 lung)	growth (A549/ATCC NSCLC)	growth (786-0 renal)	growth (COLO 205 colon)
COc1c(N)c2c(c([N+](=O)[O-])c1OC)C(=O)OC2	120	110%	99.8%	107%	113%	92.3%	98.6%	96.1%	102%	116%
CNC(=O)c1cc(Oc2ccc3nc(NC(=O)Nc4ccc(Cl)cc4)sc3c2)ccn1	69	67.9%	66.8%	6.54% (active)	64.4%	63.3%	78%	44.1%	75.3%	79.4%
COc1cc(-c2cc(-c3nc4ccccc4[nH]3)[nH]n2)cc(OC)c1OC	41	14.5%	39.5%	39.7%	35.5%	52.1%	37.2%	53.6%	57.6%	47.3%
COc1ccc2c(c1)C/C(=C\c1cc(-c3ccc4c(c3)OCO4)n[nH]1)C2=O	111	86.5%	113%	102%	92.6%	87.2%	105%	95.7%	106%	105%
Cc1nn(-c2ccc(Cl)cc2)c(=O)n1CCn1cnc2ccccc21	96.2	103%	96.8%	101%	107%	101%	85.3%	106%	87.4%	118%
Cn1cc(-c2nc(-c3c[nH]c4ncccc34)cs2)c2cc(F)ccc21	40.8	62.3%	35.1%	65.3%	24.6%	13.3%	22%	36.3%	41.3%	49.4%
COc1ccc(/C=C(\C#N)c2cc3ccccc3n2S(C)(=O)=O)cc1	89.8	89.7%	99.6%	91.5%	105%	86.5%	73.5%	104%	99.9%	111%
COc1cc2ncnc(Nc3ccc(OCc4cccc(F)c4)c(Cl)c3)c2cc1NC(=O)C1CCCC1	94.8	76%	34.4%	78.9%	88.7%	76.4%	50%	65.2%	78.3%	97.2%
Cn1c(=O)c2c(nc(N3CCCC3)n2C)n(C)c1=O	96.4	102%	105%	104%	102%	90.9%	91.5%	85.6%	97%	110%
Cc1cccc(C)c1NC(=O)CSC(=S)N1CCN(CCOCCO)CC1	100	117%	85.8%	105%	114%	110%	90%	101%	96.4%	113%
O=S(=O)(NCCNc1cc(-c2cn(-c3ccccc3)nc2-c2cccc(O)c2)ccn1)c1cccc(F)c1	45.8	55.3%	56.2%	56.7%	33.1%	51.1%	26.7%	42.4%	16.8%	-4.68% (active)
Cc1ccc(-c2ccc(/C=C(\C#N)c3nc(-c4ccco4)cs3)o2)cc1	95	92.7%	90.2%	97.5%	99.3%	100%	96.4%	103%	106%	99.1%
O=C1c2cccc3cccc(c23)C(=O)N1CC#Cc1ccc2c3c(cccc13)C(=O)N(CCO)C2=O	81	91.9%	94.9%	84.5%	95.8%	86.4%	92%	97.3%	98.1%	118%
Cc1ccnc2c(OCc3ccccc3)cccc12	93.5	81.9%	76.4%	106%	86.1%	53.4%	105%	93.5%	96.1%	113%
O=C1OC(c2ccc(Cl)c(Cl)c2)=C/C1=C/c1cccc([N+](=O)[O-])c1	88.1	86.3%	102%	94.2%	102%	94.3%	90.9%	97.4%	105%	108%
C/C(=N\Nc1cc(C)c2cc(C)ccc2n1)c1ccccn1	10.2	-5.19% (active)	-9.38% (active)	10.1%	-68.7% (active)	-11% (active)	-93.5% (active)	1.9% (active)	-73.3% (active)	-99.9% (active)
CC1(C)C(=O)/C(=C\c2ccco2)C[C@]2(C)[C@H]3CC[C@@H]4[C@@H](C(=O)/C=C/c5ccco5)CC[C@@]4(C)[C@]3(C)CC[C@@H]12	92.8	103%	105%	83.2%	98.7%	17.6%	92.4%	96.9%	119%	-80.2% (active)
N=c1c(S(=O)(=O)c2ccccc2)cc2c(=O)n3ccccc3nc2n1C1CCCC1	95.8	91.9%	74.9%	79%	105%	39.4%	92%	80.2%	80.8%	113%
N#C/C(=C\c1ccc(-c2ccc(F)cc2)o1)c1nc(-c2ccco2)cs1	93.6	84%	93%	96.7%	91.2%	93.9%	98.1%	103%	109%	108%
CCCC(=O)N1CCCCC1CC (stereo not given)	111	101%	127%	107%	97%	74.5%	99.9%	99.6%	104%	116%

Reference: PubChem BioAssay (NCI)
